Compound activity from PubChem BioAssay.
Sampled rows, rich in hits. Any-hit rate of the full collection: about 27%.
CYP2C9 activ = CYP2C9 (human) activation. activation factor at 5 µM. P11712. hit rate 1.4% among 96,000. recombinant CYP2C9, luciferin-H conversion, luminescence; hits give high values; factor 1 = untreated enzyme, 0 = blocked;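 active = activation factor of 2 or more for CYP2C9 at a 5 µM dose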
Target sequence (P11712 whole entry, looked up): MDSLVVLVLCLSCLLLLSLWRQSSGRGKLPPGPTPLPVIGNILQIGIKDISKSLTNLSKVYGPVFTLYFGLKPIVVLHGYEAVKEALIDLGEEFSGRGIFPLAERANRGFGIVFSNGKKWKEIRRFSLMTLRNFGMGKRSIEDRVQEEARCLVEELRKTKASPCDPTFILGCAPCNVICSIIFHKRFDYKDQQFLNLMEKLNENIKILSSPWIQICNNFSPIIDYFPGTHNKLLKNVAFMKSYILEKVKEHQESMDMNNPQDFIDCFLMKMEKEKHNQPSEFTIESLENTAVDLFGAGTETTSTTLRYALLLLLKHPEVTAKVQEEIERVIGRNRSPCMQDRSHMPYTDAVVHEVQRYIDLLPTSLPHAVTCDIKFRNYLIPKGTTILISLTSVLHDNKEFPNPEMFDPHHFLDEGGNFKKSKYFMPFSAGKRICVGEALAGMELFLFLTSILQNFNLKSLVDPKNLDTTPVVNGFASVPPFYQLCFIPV
sEH act = soluble epoxide hydrolase (human) activation. P34913. purified human sEH enzymatic activity, activator screen. activation, % at 2 µM. hit rate 0.04% among 91,000. AID 717; in the data active = activation above about 37%
CYP2C19 inh = inhibitors of human CYP2C19; hit rate 21% among 96,000; inhibition, % at 5 µM; CYP2C19 Supersomes, luciferin-H EGE luminescence, 30 min; AID 778;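 active = CYP2C19 inhibition above a set limit at 5 µM in the primary screen, cut at about 50% in these data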
CYP2C19 act = activators of human cytochrome P450 2C19 | P33261 | recombinant CYP2C19, luciferin-H EGE luminescence; hits give high values; 0 = fully inhibited enzyme, 1 = untreated enzyme | activation factor at 5 µM | 96,000 tested, under 10 active | AID 1025;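 active = activation factor of at least 2 at 5 µM in the primary screen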
sEH inhibitor = soluble epoxide hydrolase (human) inhibition; P34913; recombinant human sEH enzymatic activity assay; inhibition, % at 2 µM; hit rate 0.34% among 91,000; AID 707; in the data active = inhibition above about 80%
CYP2C9 inhib = inhibitors of human CYP2C9; CYP2C9 Supersomes, luciferin-H conversion, luminescence; hit rate 20% among 96,000; inhibition, % at 5 µM; P11712;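 active = blocking of liver enzyme CYP2C9 beyond about 50% at 5 µM, limit read from the data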
Of the large screens only hits and unclear results are named; the others gave an inactive call.

Fc1ccc(-c2ccnc3nc(N4CCOCC4)nn23)cc1	none
CCOC(=O)c1c(CN2CCOCC2)oc2ccc(OC)cc12	none
CCC(=O)NC(=S)Nc1ccc(NC(=O)COc2ccc(Cl)cc2Cl)cc1	none
COc1ccc(-n2c(SCC(N)=O)nnc2-c2ccc(NS(=O)(=O)c3ccc(C)cc3)cc2)cc1	CYP2C9 inhib 73
CCCn1c(SCC(=O)Nc2ccccc2N2CCCCC2)nc2c1c(=O)n(C)c(=O)n2C	CYP2C19 inh 79, CYP2C9 inhib 98
CCC(=O)Nc1cccc(NC(=O)CN2CCN(c3ccccc3OC)CC2)c1	none
CC(=O)N1CCN(c2ccc(Oc3nnnn3-c3ccccc3)cc2)CC1	none (no result: sEH act, sEH inhibitor)
O=C(O)Cn1c(O)c(C=Nc2ccccc2)sc1=S	none
O=C1NC(c2ccccc2)=C(c2nc3ccccc3s2)C(c2ccc(O)cc2)N1 (stereo not given)	none
CCOC(=O)CSc1nc(C)cc(=O)[nH]1	none
O=c1[nH]c2ccc(S(=O)(=O)N3CCCCC3)cc2[nH]c1=O	none (no result: CYP2C9 activ, CYP2C19 inh, CYP2C19 act, CYP2C9 inhib)
CC(=O)Nc1cc(C(N)=O)c(Cl)cc1Cl	none
C(=N\n1cnnc1)/c1cccc(OCCOc2ccccc2)c1	CYP2C19 inh 80
COc1ccc(-n2c(SCC(=O)Nc3cc(C)on3)nc3ccc(O)cc3c2=O)cc1OC	none
CCCCn1c(Cc2ccccc2)nnc1SCC(=O)Nc1cc(C)on1	none (no result: CYP2C9 activ, CYP2C19 inh, CYP2C19 act, CYP2C9 inhib)
Cc1ccc(N(Cc2ccc(C(=O)NC3CCCCC3)cc2)S(C)(=O)=O)cc1C	none
CCOC(=O)/C=C1\Nc2ccccc2SC1=O	none
CCCCN(C)C(=O)C1CCN(Cc2ccc(OCc3ccccc3)cc2)CC1	none (no result: CYP2C9 activ, CYP2C19 inh, CYP2C19 act, CYP2C9 inhib)
CCc1nnc(NC(=O)CSc2nnc3c4ccccc4n(C)c3n2)s1	CYP2C9 inhib 57.9 (no result: sEH act, sEH inhibitor)
O=C(c1cccc(C(F)(F)F)c1)N1CCOC12CCN(c1ncc(C(F)(F)F)cc1Cl)CC2	none
CN(C)S(=O)(=O)c1cccc(NC(=O)Cn2cnc3ccccc3c2=O)c1	CYP2C9 inhib 83.6
CC(C)CC1CC(=O)OC1(C)C(=O)CSc1nc2ccccc2s1 (stereo not given)	none
Cc1ccc(S(=O)(=O)C2(C(=O)Nc3ccc(F)cc3)CC2)cc1	none
CC(=O)NC(CC(=O)Nc1ccc(S(=O)(=O)N2CCCC2)cc1)c1ccccc1 (stereo not given)	CYP2C9 inhib 52.4
COc1ccc(O)c(C(=O)c2cnc3onc(C)c3c2)c1	CYP2C19 inh 83.4
CC1CCC(C(C)C)C(OC(=O)CSc2nnc(N)s2)C1 (stereo not given)	CYP2C19 inh 65.5
CN1C(=O)C(O)(CC(=O)c2ccc3c(c2)OCO3)c2ccccc21 (stereo not given)	none
CCOc1ccc(NC(=O)CN(C)CC(=O)NC2CCCc3ccccc32)cc1OCC (stereo not given)	CYP2C9 inhib 86
CCCCC(=O)Nc1ccc(N2CCN(S(C)(=O)=O)CC2)cc1	none
O=C(CS(=O)CC(=O)N(CC(=O)NC1CCCC1)C1CCCCC1)Nc1ccc(F)cc1 (stereo not given)	CYP2C9 inhib 57
CC(=O)N1C(Nc2ccc(Cl)cc2)CCN1c1ccccc1 (stereo not given)	none
COC(=O)c1cccc(-n2nnnc2SCC(=O)Nc2nc3c(s2)CCCC3)c1	CYP2C19 inh 53.2 (no result: sEH act, sEH inhibitor)
COc1cccc(-c2cc(C(=O)Nc3nc4ccccc4s3)c3ccccc3n2)c1	CYP2C9 inhib 51
CCOC(=O)c1c(CN2CCOCC2)n(-c2ccccc2)c2cc(Br)c(OC)cc12	CYP2C19 inh 52, CYP2C9 inhib 78
O=C(OC1CCOC1=O)c1cc(-c2ccc(Br)cc2)nc2ccccc12 (stereo not given)	CYP2C9 inhib 52
CCOC(=O)N1CCN(CC(=O)Nc2ccc(C)cc2)CC1	none
C=CCSc1nc(N)c(C(=O)Nc2ccccc2C)cc1C(N)=O	CYP2C19 inh 68.0, CYP2C9 inhib 66.4
O=C(N/N=C/c1cc2ccccc2nc1Cl)/C(=C/c1cccs1)NC(=O)c1ccccc1	CYP2C19 inh 80
O=C(c1ccccc1)N1CCN(c2ccc(NCc3ccc4c(c3)OCO4)cc2)CC1	CYP2C9 inhib 68
Cc1cccc(NC(=O)c2cccc(N3C(=O)C4C5CCC(C5)C4C3=O)c2)c1C (stereo not given)	none
CC(O)(CS(=O)(=O)Cc1ccccc1Cl)C(=O)Nc1cccc(C(F)(F)F)c1 (stereo not given)	CYP2C19 inh 54.3
O=C(c1ccco1)N(Cc1cc2ccccc2[nH]c1=O)CC1CCCO1 (stereo not given)	none
CCn1c(SCC(=O)c2ccc3ccccc3c2)nnc1-c1ccco1	none
CN=C1SC(CC(=O)Nc2cc(Cl)ccc2Cl)C(=O)N1C (stereo not given)	CYP2C19 inh 59.8
CC12CCC(=O)N1c1c(sc3nc(N4CCOCC4)c4c(c13)CCCC4)C(=O)N2 (stereo not given)	CYP2C9 inhib 68.4
COc1cccc(C2C(C#N)=C(N)OC3=C2C(=O)CCC3)c1OC(=O)c1ccco1 (stereo not given)	none
CCn1c(COc2cccc(C)c2)nnc1SCC(=O)CC(=O)Nc1ccccc1OC	CYP2C9 activ 3.1
CCC(=O)Nc1nnc(-c2ccncc2)s1	CYP2C19 inh 75.3
Clc1cccc(Cl)c1CSc1nnc(-c2sccc2-n2cccc2)o1	none
N#C/C(C(=O)c1ccccc1)=C1/SC=C(N)N1c1ccccc1	CYP2C19 inh 81.3, CYP2C9 inhib 92.3
CC(C)(C)C(=O)Nc1ccccc1N1CCN(C(=O)c2ccc(Cl)cc2)CC1	CYP2C19 inh 76, CYP2C9 inhib 75
O=C(c1cccc(C(=O)N2CCN(c3ccccc3F)CC2)c1)N1CCN(c2ccccc2F)CC1	CYP2C19 inh 82, CYP2C9 inhib 67 (no result: sEH act, sEH inhibitor)
c1ccc2c(CCNc3ncnc4nc[nH]c34)cccc2c1	none (no result: CYP2C9 activ, CYP2C19 inh, CYP2C19 act, CYP2C9 inhib)
Nc1nc(CSc2nnnn2-c2ccccc2)nc(N2CCCc3ccccc32)n1	none (no result: CYP2C9 activ, CYP2C19 inh, CYP2C19 act, CYP2C9 inhib)
COc1ccccc1-c1cc(C(=O)NCc2ccc(F)cc2)no1	CYP2C9 activ 3 (no result: sEH act, sEH inhibitor)
O=C(CSCc1cnn(-c2ccccc2)c1-n1cccc1)NCc1cccs1	CYP2C19 inh 53.2, CYP2C9 inhib 80.6
CC1(C)CC(=O)c2c(O)cc(OCc3ccc(Br)cc3)cc2O1	CYP2C19 inh 61, CYP2C9 inhib 85
CC(OC(=O)c1cccs1)C(=O)NCC1CCCO1 (stereo not given)	CYP2C19 inh 51 (no result: sEH act, sEH inhibitor)
CCOC(=O)c1ccc(Cn2cnc3ccccc3c2=O)cc1	CYP2C19 inh 62, CYP2C9 inhib 55
OCCN(Cc1ccccc1)Cc1ccccc1F	CYP2C19 inh 76.9
COCCn1c(SCCN2CCCCC2)nc2ccccc2c1=O	none
Nc1nonc1C(=O)NC(c1ccccc1)c1ccccc1	CYP2C19 inh 90, CYP2C9 inhib 78
COc1ccccc1-c1cc(C(=O)Nc2c(C)n(C)n(-c3ccccc3)c2=O)no1	CYP2C9 activ 2.6
CN(C)S(=O)(=O)c1ccc(NC(=O)Cn2c(-c3ccccc3)noc2=O)cc1	CYP2C19 inh 78, CYP2C9 inhib 95
CC1Cc2ccccc2N1S(=O)(=O)c1cccc(C(=O)NC2CC2)c1 (stereo not given)	none (no result: sEH act, sEH inhibitor)
CCOC(=O)c1ccc(NC(=O)CC2COc3ccccc3O2)cc1 (stereo not given)	CYP2C9 inhib 63
